CBFb RUNX1 block – inhibitors of human CBF-beta and RUNX1 interaction | Q01196+Q13951 | AlphaScreen CBFb-His/RUNX1-biotin binding, biochemical | Potency, µM (doses to about 59.8 µM), hits mostly inhibitors | 230,000 tested, under 10 active
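Read-out: AlphaScreen. Format: His-CBF-beta with biotinylated RUNX1 (30 nM each) preincubated 20 min, compound 15 min, Ni-chelate plus streptavidin beads 90 min; room temperature throughout.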
MBNL1 CUG block – inhibitors of human MBNL1 binding to CUG repeat RNA. TR-FRET MBNL1-His/biotin-(CUG)12 binding, 665/545 ratio. Potency, µM (top dose mostly 57.5 µM), most hits filed as inhibitors. actives 0.036% (n = 280,000); active = well fitted inhibition curve with a large enough effect in the signal ratio, with a control signal flat, not every such curve was filed as active; inconclusive = small, poorly fitted or top-dose-only effect, or effect the other way, or a change in a side signal; inactive = no such curve, though single readings can be large or run the other way; the % refers to the signal ratio
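TR-FRET between His-tagged MBNL1 and biotin-(CUG)12 RNA, detected with Tb anti-His antibody (0.055 ng/ul) and streptavidin-XL665 (5 nM), 60 min at room temperature. Compounds titrated 92 nM to 58 uM; 665/545 nm ratio normalized to buffer and complex controls.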
Gal4-VP16 FLuc – inhibits Gal4-VP16 luciferase reporter, ROR gamma counter-screen; actives 3.5% (n = 310,000); Potency, µM (top dose mostly 53.6 µM), usual class: inhibitors; Drosophila S2 Gal4-VP16 UAS-luciferase, luminescence, 20 h;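 note: Gal4-VP16 expression switched on by copper sulfate through the metallothionein promoter; nearly all actives have a fitted effect of over 50% in size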
CtBP-E1A blk – inhibitors of CtBP/E1A interaction | AlphaScreen GST-E1A/His-CtBP binding, 1536-well; stronger effect = lower value | activity change, % (test concentration not listed) | actives 0.49% (n = 340,000) | AID 651724; in the data active = activity change below about -65%; inconclusive = mostly about -30% to -63%
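Protein mix (5X: 125 nM each GST-E1A, His-CtBP) was incubated with pinned compound 2 h at 37 deg C in dark, in 50 mM Tris pH 8.0 buffer with 300 mM NaCl. Glutathione donor and nickel acceptor beads followed; AlphaScreen signal read after 1 h.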
Six1-Eya2 inh – inhibitors of human Six1/Eya2 interaction. Q15475+O00167. AlphaScreen GST-Six1/His-Eya2 binding, biochemical; stronger effect = lower value. activity change, % (test concentration not listed). actives 0.56% (n = 360,000). AID 651725; in the data active = activity change below about -65%; inconclusive = mostly about -30% to -63%
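AlphaScreen with GST-Six1 and His-Eya2 (5X mix: 250 nM and 500 nM), glutathione donor and nickel acceptor beads; buffer 50 mM Tris pH 8.0, 300 mM NaCl, 1 mM TCEP; 1 h at 37 C in the dark.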
RORg inh – blocks mouse ROR gamma transcriptional activity. Drosophila S2 Gal4-RORgamma UAS-luciferase reporter, 20 h. Potency, µM (titrated, usually from 53.6 µM), most hits filed as inhibitors. P51450. actives 5.4% (n = 310,000); note: nearly all actives have a fitted effect of over 60% in size
Target sequence (P51450 whole entry, looked up, the tested form may be a part): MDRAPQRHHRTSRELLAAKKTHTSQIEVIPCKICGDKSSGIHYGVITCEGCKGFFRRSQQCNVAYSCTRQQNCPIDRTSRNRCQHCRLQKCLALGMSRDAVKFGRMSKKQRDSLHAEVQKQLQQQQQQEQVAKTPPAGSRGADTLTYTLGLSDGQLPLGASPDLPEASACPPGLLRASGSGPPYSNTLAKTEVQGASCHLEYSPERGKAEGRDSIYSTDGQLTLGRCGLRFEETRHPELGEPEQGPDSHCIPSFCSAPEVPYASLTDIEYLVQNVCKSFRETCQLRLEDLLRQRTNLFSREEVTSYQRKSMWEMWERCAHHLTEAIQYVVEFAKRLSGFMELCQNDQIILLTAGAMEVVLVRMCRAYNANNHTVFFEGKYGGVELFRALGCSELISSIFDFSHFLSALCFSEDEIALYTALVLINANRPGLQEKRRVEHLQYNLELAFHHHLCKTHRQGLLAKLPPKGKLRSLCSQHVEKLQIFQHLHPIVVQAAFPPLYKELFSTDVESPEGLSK
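Drosophila S2 cells stably expressing Gal4-DBD/mouse RORγ fusion under metallothionein promoter plus UAS-luciferase; compound 1 h, then 700 uM CuSO4 induction for 20 h at ambient temperature; inhibition read as reduced luminescence.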
Hits are given with their value; – = inactive; ? = inconclusive; · = not tested or not shown; [ ] = dose if it differs, or a comment. In the library only some 5.5% were active in any assay of this set; here they are far more common. Unless noted, calls come from the whole dose curve; as a rule, active = well fitted curve in the direction sought with a large enough effect; inconclusive = small, poorly fitted or top-dose-only effect, or another doubt; inactive = no such curve, though single readings can be large; an effect the other way counts as inactive or inconclusive.

SMILES	CBFb RUNX1 block	MBNL1 CUG block	Gal4-VP16 FLuc	CtBP-E1A blk	Six1-Eya2 inh	RORg inh
COc1cccc(/C=C/C(=O)Nc2ccc3c(c2)OCCO3)c1OC	–	–	?	–	–	1.1µM
Cc1ccccc1N/N=C/c1c(C)nc2ccccn12	·	–	–	–	–	10µM
Cc1cccc(CCNS(=O)(=O)c2ccc3c(c2)CCN3C(=O)CCC(=O)O)c1	·	–	–	–	–	–
COc1ccc(CN2C[C@@H](CO)O[C@@H](n3cnc4c(N(C)C)ncnc43)C2)cc1	·	·	·	–	–	·
COc1ccc(-c2cnn3c(N)c(S(=O)(=O)C(C)(C)C)cnc23)cc1	–	–	?	–	–	11µM
COc1cccc(-c2cnc(C(O)c3ccc(Cl)c(Cl)c3)[nH]2)c1 (centres undefined)	·	·	·	–	–	·
CCCC[C@@H]1CNC(=O)C(=O)N1CCCc1cc(OC)c(OC)c(OC)c1	–	–	–	–	–	–
c1ccc(-c2nnc(CN3CCCc4ccccc43)o2)cc1	–	?	?	–	–	–
c1ccc2c(c1)SCc1c-2[nH]c2ccccc12	–	·	10µM	·	·	4.5µM
O=C(Nc1nc(-c2ccccn2)cs1)c1ccco1	?	–	–	-93	-79	7.1µM
Cn1nc([N+](=O)[O-])nc1S(C)(=O)=O	–	?	?	–	–	5.01µM
Cc1ccc(OCc2n[nH]c(=S)n2N)cc1C	–	–	–	–	–	7.9µM
C=CCOc1cccc(C(=O)N(C)C2CCCN(Cc3ccccc3F)C2)c1 (centres undefined)	·	·	·	–	–	·
COc1ccc(C(=O)NN(C)c2nc(-c3ccccc3)nnc2C(F)(F)F)cc1	–	–	–	–	–	–
Cc1ccc(S(=O)(=O)NNC(=S)Nc2c(Cl)cccc2Cl)cc1	–	–	?	–	–	10µM
COc1ccc([C@H]2N[C@]3(CCCN(Cc4ccc(F)cc4)C3=O)[C@H]3C(=O)N(Cc4ccccc4)C(=O)[C@@H]23)cc1	·	·	·	–	–	·
CCCCC#Cc1cncc(C(=O)N/N=C/c2cccc(OC)c2)c1	–	·	?	–	–	11µM
O=C(CCN1CCN(c2ccccc2)CC1)NNC(=S)Nc1ccccc1Cl	–	–	–	–	–	8.9µM
Cc1nc2sccn2c(=O)c1S(=O)(=O)Nc1ccc(N2CCOCC2)c(Cl)c1	·	–	–	–	–	?
CCN(CC(=O)Nc1c(F)cccc1F)C(=O)CCC(=O)c1ccc(C)cc1	·	·	·	–	–	·
COc1ccc(/C=C2\SC(=S)N(CCCCCC(=O)Nc3cc(C)on3)C2=O)cc1OC	·	–	–	–	–	–
Cn1c(=O)c2c(ncn2CC(=O)OCC(=O)Nc2ccc(F)cc2Cl)n(C)c1=O	·	·	·	–	–	·
CC(=O)N1CCN(C(=S)NC(=O)c2ccc(S(=O)(=O)N3CCOCC3)cc2)CC1	–	·	–	–	–	–
Cc1ccc(NS(=O)(=O)c2ccc(-c3csc(C)n3)s2)c(C)c1	–	–	–	–	–	–
CN(C)c1ccc(/C=N/n2c(COc3ccccc3)n[nH]c2=S)cc1	?	–	3.98µM	–	–	3.16µM
SMILES	CBFb RUNX1 block	MBNL1 CUG block	Gal4-VP16 FLuc	CtBP-E1A blk	Six1-Eya2 inh	RORg inh
Cc1ccc(OCC(=O)NC(=S)Nc2ccc(Br)c(C)n2)cc1	–	–	–	–	–	2.5µM
O=C(NC(=S)Nc1ccccc1N1CCCC1)c1ccco1	–	–	–	–	–	–
COC(=O)C[C@@H]1OC[C@H](C(C)C)N1S(=O)(=O)c1ccc(C)cc1	·	·	·	–	–	·
CC(NC(=S)NC1CCCCC1)C(c1cccs1)N1CCOCC1 (centres undefined)	–	–	?	–	–	8.9µM
CSc1nsc(NC(=O)Cc2ccccc2)n1	–	–	7.1µM	–	–	?
O=C(O)CNC(=O)c1ccccc1Br	–	–	–	·	–	–
Cc1c(NC(=O)c2cccc(NC(=O)Cc3ccccc3F)c2)c(=O)n(-c2ccccc2)n1C	·	·	·	–	–	·
CCOc1ccc(CCNC(=O)C2CCCN(S(=O)(=O)N3CCOCC3)C2)cc1OCC (centres undefined)	·	–	–	–	–	–
Cc1cc(NC(=S)NC(=O)c2ccco2)c2ccccc2n1	–	–	–	–	–	11.2µM
Cc1cccc(C(=O)NC(=S)NNC(=O)COc2ccc(Cl)cc2)c1	–	–	?	–	–	3.98µM
NC1=NN=C(c2ccc3c(c2)OCCO3)CS1	–	–	10µM	–	–	10µM
COc1ccc(NC(=O)CSc2nncc3ccccc23)cc1	–	–	–	·	–	–
C=CCNC(=S)N/N=C/c1ccc(C(F)(F)F)cc1	–	–	2.8µM	–	–	0.71µM
CS(=O)(=O)c1ccc(C(=O)OCC(=O)Nc2cccnc2Cl)cc1[N+](=O)[O-]	·	·	·	–	–	·
Cc1noc(C)c1C(=O)N1CCC1(C)C(=O)NS(=O)(=O)c1ccccc1C(F)(F)F (centres undefined)	·	·	·	–	–	·
COc1ccc(NC(=S)NCc2ccccn2)cc1OC	–	–	?	–	–	?
COc1cc(NC(=S)NC(=O)c2cc(C)cc(C)c2)ccc1NC(=O)c1cccs1	–	–	1.8µM	–	–	2µM
Cc1cc(C)c(OCC(=O)N(Cc2ccccc2)C2CCS(=O)(=O)C2)c(C)c1 (centres undefined)	·	–	–	–	–	–
COc1ccc(N=[N+]([O-])c2ccc(OC)cc2)cc1	–	·	?	–	–	8.9µM
OC1(c2nc3ccccc3[nH]2)CCCCC1	·	·	·	–	–	·
O=C(NCc1ccccn1)c1nc(-c2ccc(C(F)(F)F)cc2)no1	–	–	–	–	–	–
CCC(Sc1nc2ccccc2s1)C(=O)Nc1nnc(C)s1 (centres undefined)	–	–	–	–	–	?
C=C(C)Cn1c(-c2ccncc2)n[nH]c1=S	–	·	–	–	–	13µM
Oc1ccc(Cl)cc1-c1cc(-c2ccccc2)n[nH]1	–	?	4.5µM	–	–	1.4µM
CCCCNc1cc(C)nc(NCc2ccccc2)n1	–	–	7.1µM	–	–	?
